Each structure is given as a SMILES string. Results filed as inconclusive are left out. Active and inactive are the calls of the source. Calls follow the shape of the dose curve; as a rule, active = well fitted cell-killing curve with a large enough effect; inconclusive = small, poorly fitted or top-dose-only effect; inactive = no such curve, though single readings can be large or run the other way.
Potency is read from the fitted curve at half-maximal effect.

A short description of the assay: Quantitative High-Throughput drug screen in 47 multiple myeloma cell lines against the NCATS MIPE library collection: NCIH929_DSMZ cell viability assay (AID 1918978). Also: nearly all actives have a fitted effect of over 35% in size. Particulars: NCI-H929 myeloma viability, CellTiter-Glo ATP, 48 h; series mostly up to 45.8 µM; viability, % of control: at the top concentration. From the text: PI: Beverly A. Mock Ph.D.
Laboratory of Cancer Biology and Genetics,
Center for Cancer Research, National Cancer Institute,
National Institute of Health, Bethesda, Maryland
Drug resistance and disease progression are common in multiple myeloma (MM) patients, underscoring the need for new therapeutic combinations. […] We hypothesized that effective combinations would reduce MYC expression and enhance p16 activity. […] These preclinical data identify potentially useful drug combinations for evaluation in drug-resistant MM and reveal potential mechanisms of combined drug sensitivity.
Described herein is the primary MIPE qHTS used to cherrypick compounds. Validated compounds were then further tested for potential synergistic activiy.
[1] Peat TJ, Gaikwad SM, Dubois W, Gyabaah-Kessie N, Zhang S, Gorjifard S, Phyo Z, Andres M, Hughitt VK, Simpson RM, Miller MA, Girvin AT, Taylor A, Williams D, D'Antonio N, Zhang Y, Rajagopalan A, Flietner E, Wilson K, Zhang X, Shinn P, Klumpp-Thomas C, McKnight C, Itkin Z, Chen L, Kazandijian D, Zhang J, Michalowski AM, Simmons JK, Keats J, Thomas CJ, Mock BA. Drug combinations identified by high-throughput screening promote cell cycle transition and upregulate Smad pathways in myeloma. Cancer Lett. 2023 Aug 1;568:216284. doi: 10.1016/j.canlet.2023.216284. Epub 2023 Jun 24. PMID: 37356470; PMCID: PMC10408729.
SEQUENCE No. (e.g., 1, 2, 3, etc.); […] (e.g., Cells, Incubation, Reagent, etc.); VALUE and DESCRIPTION.
1; Cells; 5 uL; white, solid bottom 1536-well Greiner assay plate.
2; Compounds; 23 nL; Kalypsis pin tool (Wako USA) equipped with a 1536-well pin head to transfer to the assay plates.
3; Incubation; 48 hours; 37C incubation.
4; Reagent;5uL; CellTiter Glo (Promega).
5; Detector; 425V; Luminescence; Viewlux PerkinElmer.
NOTES (numbers refer to Sequence numbers above)
1. The cell-based screening methods employed in this study were like those previously published. Briefly, the corresponding myeloma cell lines were screened in 1,536-well plates with 500 cells, 5-uL per well for inhibition of cell viability (assessed by measuring ATP levels with CellTiterGlo).
2. NCATS MIPE 4.0 library of approved and investigational drugs were added using the Kalypsis pin tool. Wells treated with DMSO only for 100% viability and media only for 0% viability were used as controls.
3. The assay plates were covered and incubated for 48 hours in a 37C, 5% CO2 incubator with controlled humidity.
4. After 48 hours, CellTilter-GloTM luminescent substrate mix (Promega) reagent was added to the assay plate and plates we incubated for 5 min at room temperature.
5. Signal was measured as median relative luminescence units on a ViewLux (PerkinElmer) multiplate reader.
[1] Heske CM, Davis MI, Baumgart JT, Wilson K, Gormally MV, Chen L, Zhang X, Ceribelli M, Duveau DY, Guha R, Ferrer M, Arnaldez FI, Ji J, Tran HL, Zhang Y, Mendoza A, Helman LJ, Thomas CJ. Matrix Screen Identifies Synergistic Combination of PARP Inhibitors and Nicotinamide Phosphoribosyltransferase (NAMPT) Inhibitors in Ewing Sarcoma. Clin Cancer Res. 2017 Dec 1;23(23):7301-7311. doi: 10.1158/1078-0432.CCR-17-1121. Epub 2017 Sep 12. PMID: 28899971; PMCID: PMC6636827.
Turning to `COc1ccc(-c2cc3c(C)nc(N)nc3n(C3CCC(OCCO)CC3)c2=O)cn1` (stereo not given), the Potency is 0.0093 µM (active). On to `COc1cc(=C2C=c3ccccc3=N2)[nH]c1=Cc1[nH]c(C)cc1C`, for which the Potency is 5.26 µM (active). As to `CC(=O)OCCN1C(=O)c2c(C)nc3ccc(S(=O)(=O)N4CCOCC4)cc3c2C1=O`, the “viability, % of control” value is 125% (inactive). As to `CC(=O)Nc1sc2c(c1-c1nc3ccccc3s1)CNC2`, the Potency is 16.6 µM (active). Turning to `CC(C)(O)c1cc2nc(-c3cnc(N)nc3)nc(N3CCOCC3)c2s1`, the Potency is 0.0148 µM (active). `CC1COC2(CCN(c3nc(=O)c4cc(C(F)(F)F)cc([N+](=O)[O-])c4s3)CC2)O1` (stereo not given): the “viability, % of control” value is 117% (inactive). In the case of `COc1cc2ncn(-c3cc(OCc4ccccc4C(F)(F)F)c(C(N)=O)s3)c2cc1OC`, the Potency was 7.43 µM (active). Regarding `O=C(O)C1(Cc2cccc(Nc3nccs3)n2)CCC(Oc2cccc(Cl)c2F)CC1` (stereo not given), the “viability, % of control” value was 113% (inactive). As to `CCCn1c(=O)c2[nH]c(-c3cnn(Cc4cccc(C(F)(F)F)c4)c3)nc2n(CC)c1=O`, the “viability, % of control” value is 112% (inactive).

Take `CC1(O)CC(c2nc(-c3ccc4ccc(-c5ccccc5)nc4c3)c3c(N)nccn23)C1` (stereo not given): the Potency is 0.187 µM (active).

With `COc1cc2c(Nc3ccc(NC(=O)c4ccccc4)cc3)ncnc2cc1OCCCN1CCOCC1`, the Potency was 16.6 µM (active). For `Nc1nccc(Oc2ccc(NC(=O)c3c[nH]cc(-c4ccc(F)cc4)c3=O)cc2F)c1Cl`, the Potency is 20.9 µM (active). `COC(=O)c1ccc2c(C(=Nc3ccc(N(C)C(=O)CN4CCN(C)CC4)cc3)c3ccccc3)c(O)[nH]c2c1`: the Potency was 5.9 µM (active). As for `Cc1[nH]c2ccccc2c1CCNCc1ccc(C=CC(=O)NO)cc1`, the Potency is 0.0526 µM (active). As to `C[C@]1(CO)CN(c2cc(C(=O)Nc3ccc4c(c3)-c3c(c(C(N)=O)nn3-c3ccc(F)cc3)CC4)c(Cl)cn2)C[C@@]1(C)CO`, the Potency was 9.35 µM (active).

`Cn1cncc1[C@@](N)(c1ccc(Cl)cc1)c1ccc2c(c1)c(-c1cccc(Cl)c1)cc(=O)n2C`: the Potency is 5.26 µM (active).

In the case of `Cc1coc2c1C(=O)C(=O)c1c-2ccc2c1CCCC2(C)C`, the Potency is 13.2 µM (active). Consider `O=C(NCCCNc1nc(Nc2cccc(NC(=O)N3CCCC3)c2)ncc1I)c1cccs1`, for which the Potency is 5.9 µM (active).

Take `CN(c1ncccc1CNc1nc(Nc2ccc3c(c2)CC(=O)N3)ncc1C(F)(F)F)S(C)(=O)=O`: the Potency is 2.96 µM (active).

In the case of `Cn1c2cc(S(C)=O)sc2c2cnn(Cc3cccc(N)c3)c(=O)c21` (stereo not given), the “viability, % of control” value was 114% (inactive). `Cn1cc(-c2[nH]c3cc(NC(=O)[C@H](N)C4CCCCC4)cc4c3c2C=NNC4=O)cn1`: the Potency was 1.32 µM (active). In the case of `COc1cc2ncnc(Nc3ccc(F)c(Cl)c3)c2cc1NC(=O)C=CCN1CCCCC1`, the Potency was 4.69 µM (active). As to `CC1=C(CO)C(=O)O[C@@H]([C@@H](C)[C@H]2CC[C@H]3[C@@H]4C[C@H]5O[C@]56[C@@H](O)C=CC(=O)[C@]6(C)[C@@H]4CC[C@]23C)C1`, the Potency is 0.166 µM (active). For the compound `CN1CCN(Cc2ccc(NC(=O)Nc3ccc(Oc4cc(NC(=O)C5CC5)ncn4)cc3)cc2C(F)(F)F)CC1`, the Potency is 0.132 µM (active). Regarding `CC(C)(C)OC(=O)Nc1ccc(-c2cc(C(=O)NCCCCCCC(=O)NO)no2)cc1`, the Potency was 1.66 µM (active).

On to `CCNC(=O)Nc1ccc2ncc(Nc3ccc(C)cc3)nc2n1`, for which the Potency is 7.43 µM (active). Consider `Cc1cc(Nc2cc(N3CCN(C)CC3)nc(Sc3ccc(NC(=O)C4CC4)cc3)n2)n[nH]1`, for which the Potency was 5.9 µM (active). As for `NC(=O)c1cccc2cn(-c3ccc([C@@H]4CCCNC4)cc3)nc12`, the Potency was 20.9 µM (active). As for `NC(=O)c1c(OCc2c(F)cc(Br)cc2F)nsc1NC(=O)NCCCCN1CCCC1`, the Potency is 9.35 µM (active). Same read-out and setting: the value for `Nc1ccccc1NC(=O)c1ccc(CNc2nccc(-c3cccnc3)n2)cc1` was 1.18 µM (active); that for `Cc1cc(Nc2ncnc3ccc(-c4ccc(CNCCS(C)(=O)=O)o4)cc23)ccc1Oc1ccn2ncnc2c1` was 4.18 µM (active). Regarding `COC(=O)C1=C(C)NC(C)=C(C(=O)OCCN2CCN(C(c3ccccc3)c3ccccc3)CC2)C1c1cccc([N+](=O)[O-])c1` (stereo not given), the “viability, % of control” value is 109% (inactive). Take `COc1cccc2c(NCc3ccccc3)nc(-n3c(N)nc4ccccc43)nc12`: the Potency is 3.32 µM (active). Regarding `c1ccc2c(CCNc3ccc(Nc4ccncc4)cc3)c[nH]c2c1`, the Potency is 20.9 µM (active). On to `CNC(=O)c1ccc(N2C(=S)N(c3cnc(C#N)c(C(F)(F)F)c3)C(=O)C23CCC3)cc1F`, for which the Potency is 0.332 µM (active).

As to `Cc1c(NC(=O)OC[C@@H]2COCCN2)cn2ncnc(Nc3ccc4c(cnn4Cc4cccc(F)c4)c3)c12`, the Potency is 18.7 µM (active). On to `O=C(c1cncc(Br)c1)N1CCC(N2CCCC2)CC1`, for which the “viability, % of control” value was 113% (inactive). For the compound `Cc1cnc(-c2cnc(NCCNc3ccc(C#N)cn3)nc2-c2ccc(Cl)cc2Cl)[nH]1`, the Potency was 10.5 µM (active). On to `CC1(C)O[C@@H]2C[C@@H]3[C@H]4C[C@@H](F)C5=CC(=O)C=C[C@]5(C)[C@@]4(F)[C@@H](O)C[C@]3(C)[C@]2(C(=O)CO)O1`, for which the “viability, % of control” value was 90.2% (inactive). As for `COc1cccc(Nc2c(C(N)=O)cnc3c(C)cc(S(=O)(=O)c4cccc(C(=O)N(C)C)c4)cc23)c1`, the “viability, % of control” value is 120% [at 23.2 µM] (inactive).

The values above are taken from PubChem BioAssay (NCATS).
